High-throughput results as filed in PubChem.
Polio RdRp inh: poliovirus RdRp elongation inhibitors, primary screen, biochemical, fluorescence polarization, total intensity | Genome polyprotein (Poliovirus type 1 (strain Mahoney)), P03300 | poliovirus polymerase elongation; stronger effect = lower value | % elongation, % (compound at 16.7 µg/mL) | actives 0.66% (n = 150,000); in the data active = % elongation below about 90%
Target sequence (P03300 1749-2209 limits assumed): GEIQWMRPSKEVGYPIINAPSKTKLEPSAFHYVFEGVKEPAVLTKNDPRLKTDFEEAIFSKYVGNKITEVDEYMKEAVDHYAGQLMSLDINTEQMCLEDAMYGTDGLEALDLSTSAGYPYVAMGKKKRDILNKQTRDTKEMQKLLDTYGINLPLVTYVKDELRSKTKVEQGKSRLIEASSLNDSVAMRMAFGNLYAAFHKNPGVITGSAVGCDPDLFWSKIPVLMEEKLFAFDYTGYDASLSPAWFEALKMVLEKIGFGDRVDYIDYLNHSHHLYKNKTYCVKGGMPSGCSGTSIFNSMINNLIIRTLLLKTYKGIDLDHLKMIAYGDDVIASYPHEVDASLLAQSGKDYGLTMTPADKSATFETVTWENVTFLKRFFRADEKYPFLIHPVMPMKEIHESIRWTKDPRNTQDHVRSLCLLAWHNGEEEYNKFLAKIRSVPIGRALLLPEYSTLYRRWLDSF
Mtb MenB inh: M. tuberculosis MenB inhibitors, primary screen, biochemical, absorbance. 1,4-dihydroxy-2-naphthoyl-CoA synthase (Mycobacterium tuberculosis (strain ATCC 25618 / …. MenB enzyme assay, absorbance read-out. inhibition, % (test concentration not listed). actives 0.43% (n = 100,000). AID 540299, 2011; in the data active = inhibition above about 21%, passing the limit was not always enough
MbtI inh: MbtI salicylate synthase inhibitors, primary screen, biochemical, fluorescence intensity | inhibition, % (test concentration not listed) | purified MbtI enzyme, fluorescence intensity read-out | actives 0.89% (n = 100,000) | P9WFX0; in the data active = inhibition mostly above about 56%, no sharp cut-off; inactive = mostly below about 77%
A number is an active result; i = inactive; nt = no result shown; ! = a repeat was not active. In the library only some 1.4% were active in any assay of this set; here they are far more common.

SMILES	Polio RdRp inh	Mtb MenB inh	MbtI inh
NC(=S)NNc1ccc(Cl)c(Cl)c1	i	i	95
O=C(Nc1ccccc1NC(=O)c1cccs1)c1ccc(C(F)(F)F)cc1	i	i	nt
CN(C)S(=O)(=O)NCC1CCCO1 (stereo not given)	i	i	i
O=C(NCC(F)(F)F)c1ccc2ccccc2n1	i	i	i
Cc1c(C(=O)Nc2nc3ccccc3s2)oc2c1C(O)CC(C)(C)C2 (stereo not given)	i	i	i
COC(Cn1c(-c2ccc(Cl)cc2)n[nH]c1=S)OC	i	i	i
CC1CN(Cn2c(=S)oc3ccccc32)CC(C)O1 (stereo not given)	90	i	i
O=C(O)/C=C/c1ccco1	i	i	i
Nc1cc(C(F)(F)F)ccc1-n1cnc2ccccc21	i	nt	90
CCN(CC)CCNC(=O)c1ccc2c(=O)n3nc(Nc4ccccc4OC)sc3nc2c1	65	nt	nt
Cc1ccc(-n2c(SC3CCOC3=O)nc3ccccc32)cc1 (stereo not given)	i	i	i
C#CCn1c(O)c(N=NC(=O)c2cc(Cl)ccc2O)c2ccccc21	i	i	i
CN1C(=O)C(=C/C=C/c2ccccc2)C(=O)N(C)C1=O	i	i	82
CCNc1nc(C)nc2sc(CC)cc12	i	32	nt
CC(C)(C)Nc1n[nH]c(=S)s1	76	i	73
N#Cc1oc2ccccc2c1NC(=O)CSc1nnc2n(-c3ccccc3)c(=O)c3ccccc3n12	i	i	i
CCOC(=O)c1ccc(-n2c(N)c(C(=O)NCC3CCCO3)sc2=S)cc1 (stereo not given)	i	i	92
S=c1n(CN2CCOCC2)nc(-c2ccccc2Br)n1-c1ccccc1	i	i	i
COc1cccc(C=Nc2cccc(C(=O)O)c2C)c1O	i	i	i
COc1cccc(CN2COc3ccc4c(C)cc(=O)oc4c3C2)c1	i	i	i
O=c1[nH]c(C(F)(F)F)nc2c1cnn2Cc1ccccc1	i	i	i
c1ccc(N2CN3CN2CN3c2ccccc2)cc1	i	i	i
Cn1c(CCC(=O)NCc2ccc(F)cc2)nc2cc(S(=O)(=O)N3CCCCC3)ccc21	nt	i	i
CCCCN(C)C(=O)c1cc(-c2ccc(OC)cc2)n[nH]1	i	i	i
O=c1[nH]c(CN2CCNCC2)nc2ccccc12	i	i	i
SMILES	Polio RdRp inh	Mtb MenB inh	MbtI inh
CC1(C)c2sc(=O)[nH]c2SC2C(=O)N(c3ccc(Br)cc3)C(=O)C21 (stereo not given)	i	i	i
Cc1sc2ncnc(Sc3ncnc4sccc34)c2c1C	i	i	i
O=c1[nH]c(=O)n(-c2ccccc2)c(O)c1C=NCCO	i	i	i
CCN(CC)CC(=O)OC1CC2CCC1(C)C2(C)C (stereo not given)	i	i	nt
CC1CCCC(C)N1C(=O)c1ccc(NC(=O)C(O)(c2ccccc2)c2ccccc2)cc1 (stereo not given)	i	i	i
CC1CCc2c(sc3nc(C(C)C)n4c(SCC(=O)NCc5ccco5)nnc4c23)C1 (stereo not given)	i	27	i
CCc1cc2c(N3CCN(CC)CC3)nc(C)nc2s1	i	i	i
CNC(=O)Oc1ccc2sc(=O)oc2c1	nt	nt	i
CCCC1NC(=S)N(c2ccccc2)N1 (stereo not given)	i	i	98
COc1ccc(NC(=O)CCc2nc3cc(S(=O)(=O)N4CCCCC4)ccc3n2C)cn1	i	i	95
Cc1ccc(-c2csc(N/N=C/c3ccco3)n2)cc1	i	i	i
Nc1nc(SCCOc2ccccc2)nc(-c2ccncc2)n1	i	i	i
CSc1nnc2[nH]c(=O)cc(N)n12	i	i	i
CCc1nc2c(cnn2-c2ccccc2)c(=O)n1-c1ccc(Br)cc1	i	i	i
N#Cc1cccc(C(c2nnnn2Cc2ccccc2)N2CCCC2)c1 (stereo not given)	i	29	i
C/C(=N/O)c1cc(C(C)(C)C)c(O)c(C(C)(C)C)c1	i	i	i
Cc1cc2c(cc1S(=O)(=O)C(C)CC(=O)N1CCN(c3ccccc3F)CC1)OCC(=O)N2 (stereo not given)	i	i	i
O=C1Cc2ccccc2C(=O)N1c1ccccc1	i	nt	i
O=C1C=CC(=O)N1c1ccc2c(c1)OCO2	i	i	99
NCc1cc2ccccc2s1	nt	nt	i
Cc1cc2c(cc3c(SCC(=O)NCc4ccco4)nncn32)o1	i	i	i
Cc1cc(C(=O)N(C/C=C/c2ccccc2)c2ccc3c(c2)OCCO3)no1	i	i	i
CN(Cc1ccccc1)C(=O)c1ccccc1C(=O)N1CCN(c2ncccn2)CC1	i	i	i
COc1ccc(NC(=O)c2c(NCc3cccc(OC)c3)sc3c2CCCC3)cc1	i	nt	nt
O=C(CSc1nnc(Cc2ccccc2)n1Cc1ccccc1)NCc1ccco1	i	i	i
SMILES	Polio RdRp inh	Mtb MenB inh	MbtI inh
Cn1c(SCCO)nc2c(c1=O)C1(CCCCC1)Cc1ccccc1-2	i	i	i
Cc1cccc(NC(=O)CSc2nnc(C)c(=O)[nH]2)c1	i	nt	nt
Cc1ccc(CCNC(=O)c2cc(C)[nH]n2)cc1	i	i	i
O=C1c2ccccc2C(=O)N1CCSC1=NN2CCS(=O)(=O)N=C2S1	84	i	i
CCN(CC)CCOC(=O)c1ccc(NC(=O)c2cc3cccc(OC)c3oc2=O)cc1	90	nt	nt
Cc1ccc(/C=C/C(=O)OCC(=O)/C=C2\N(C)c3ccccc3C2(C)C)o1	i	i	i
O=C1c2ccccc2-c2c1c1ccccc1c(=O)n2CC1CC1	i	i	i
COc1ccc(CC(=O)Nc2sc3c(c2C(=O)Nc2ccc(C)cc2)CCCCC3)cc1	89	nt	nt
c1ccc2c(c1)CCN(Cc1ccncc1)C2	i	i	i
O=C(Nc1ccc2[nH]c(=O)[nH]c2c1)NC1CCCCC1	90	i	i
Cn1cc(NC(=O)NCC2CCCO2)c2ccccc2c1=O (stereo not given)	i	i	i
S=c1[nH]nc(Cc2cccc3ccccc23)n1/N=C/c1ccco1	i	i	65
c1cncc(-c2nnc(-c3cccnc3)nn2)c1	66.0	i	nt
COc1ccc(NC(=O)CSC(=O)c2ccccc2)cc1Cl	i	nt	i
O=C(NCCN1CCNC1=O)c1cnn(-c2ccc(Cl)cc2)c1C(F)(F)F	i	i	i
Cc1nc(Cc2nnc(SCc3cc(=O)oc4cc(C)c(C)cc34)o2)cs1	-2.0	i	i
O=C1c2cccc3c(N4CCCCC4)ccc(c23)C(=O)N1c1ccccn1	i	36	i
COc1ccccc1NC(=O)CC(=O)Nc1ccccc1OC	i	nt	i
O=C1NC(=S)NC(=O)C1C1CCCCC1	i	i	i
Cc1nc2c(c(C)c1CCC(=O)NCCc1ccco1)c(=O)n(C)c(=O)n2C	i	i	i
O=C(ON1C(=O)c2ccccc2C1=O)c1ccc(NC(=O)c2ccco2)cc1	i	i	i
CCCOc1ccc2c(c1)C(=O)c1cc(OCC(=O)O)ccc1-2	i	i	i
CC(=O)Nc1scc2c1c(=O)oc1ccccc12	i	i	i
CCN(Cc1ccncc1)Cn1c(=S)oc2ccccc21	i	i	75
CCOC(=O)CN1CSC2=C(C#N)C(c3ccc(OC)cc3)CC(=O)N2C1 (stereo not given)	i	i	i
CC(C)C1NC(=S)N(c2ccccc2)N1 (stereo not given)	i	i	i
O=C(Cc1nc2ccccc2[nH]1)c1ccccc1	i	nt	i
O=C(NC1(O)C(=O)c2ccccc2C1=O)c1ccccn1	54	i	i
Cc1sc2c(c1C)CSC(C(=O)O)=C2	i	i	98
COc1cccc(C2CC(=O)N3CN(C4CCCCC4)CSC3=C2C#N)c1 (stereo not given)	77	nt	nt
